Active and inactive are the calls of the source.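 How the source made its calls: active means thallium flux through the channel raised or lowered by more than 3 SD from vehicle-only wells, actives on both sides; inactive means the rest.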
Test system: F380Y/beta2Delta
Test: modulators of BK channel variants, profiling panel, selectivity assay, cell-based, U2OS BacMam, thallium flux, beta subunits (AID 1259406);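 further: initial slope of Thallos dye fluorescence rise after thallium is added; log ratio against the mean of 0.3% DMSO vehicle wells on the same plate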
Conditions: at 30 µM

Compound | log fold change Tl+ flux
CCOC(=O)c1nn(-c2ccc(C(C)(C)C)cc2)c(=O)c(C#N)c1C | -0.281 (active)
O=C(NC(=O)N1CCCCC1)c1cc(Br)cc(Br)c1 | -0.277 (active)
O=S(=O)(Nc1ccccc1SCc1ccc2nonc2c1)c1cccs1 | -0.0553 (inactive)
NC(=O)CN1C(=O)C(=Cc2ccco2)N=C1c1ccccc1 | -0.0599 (inactive)
COc1cc(C(F)(F)F)nc2ccc(C#CCOC(=O)Nc3cccc(Cl)c3)cc12 | -0.0312 (inactive)
Cc1ccc(S(=O)(=O)c2ncsc2SCc2ccc(Cl)cc2Cl)cc1 | 0.0366 (inactive)
NC(=O)c1nnn(-c2ccc([N+](=O)[O-])cc2)c1-c1ccccc1 | 0.0187 (inactive)
CN1c2ccsc2C(=O)C(=NNc2cccc(C(F)(F)F)c2)S1(=O)=O | 0.00348 (inactive)
O=C(OCCSc1sccc1[N+](=O)[O-])c1ccc(Cl)cc1 | 0.0128 (inactive)
CC(C)n1c(SCC(=O)c2ccccc2)nc2cc(Cl)ccc21 | -0.0247 (inactive)
CCOC(=O)c1ccc(OCC#Cc2ccc(C(F)(F)F)cn2)cc1 | -0.0279 (inactive)
CCSc1n[nH]c(=S)s1 | 0.00494 (inactive)
CCC(=NOc1ccc(C(F)(F)F)cn1)c1ccc(-c2ccccc2F)cc1 | 0.0209 (inactive)
Cc1cc(CNCC(O)C(F)(F)F)no1 (stereo not drawn) | -0.0229 (inactive)
COc1cccc(N2CC(=O)N(NC(=O)NC3CCCCC3)CC2=O)c1 | -0.0355 (inactive)
Cc1nn(-c2ccccc2)nc1C(=O)NNC(=O)CSCc1cccc2ccccc12 | 0.0266 (inactive)
Cc1ccc(S(N)(=O)=O)c(I)c1 | 0.0148 (inactive)
O=C(Nc1ccc(OC(F)(F)F)cc1)OC1CN(C(c2ccccc2)c2ccccc2)C1 | -0.0434 (inactive)
COCCCNC1=C(C#N)C(=O)NC(c2cccs2)S1 (stereo not drawn) | 0.0315 (inactive)
Cn1cnc([N+](=O)[O-])c1Sc1cccs1 | 0.0459 (inactive)

Compound | log fold change Tl+ flux
Cc1ncc(CSc2nc(C(C)(C)C)cs2)c(CO)c1O | -0.035 (inactive)
Cc1cc2c(NC(=O)c3ccccc3C(=O)O)cccc2nn1 | -0.0393 (inactive)
CSc1cc(C(C)(C)C)[nH]n1 | -0.218 (active)
NC(C=Cc1cc(C(F)(F)F)cc(C(F)(F)F)c1)=NOC(=O)c1c(F)cccc1F | -0.0278 (inactive)
O=C(O)c1cccc(CSc2cccs2)c1 | 0.0398 (inactive)
O=C(CC(=O)NNC(=O)c1ccc(F)cc1)NNC(=O)c1ccc(F)cc1 | 0.0456 (inactive)
CN1c2ccccc2C(C)(C)C12C=Cc1cc(Br)cc([N+](=O)[O-])c1O2 (stereo not drawn) | 0.0613 (inactive)
O=C(O)C(Cc1ccccc1[N+](=O)[O-])=NNc1ccccc1 | 0.0162 (inactive)
Cc1cccc(N=Cc2cc(Cl)cc(Cl)c2O)c1C | 0.0737 (inactive)
Cc1c(O)nc2ccccn2c1=O | 0.0329 (inactive)
Cc1cc(NS(=O)(=O)c2ccc(NC(=O)c3nccnc3C(=O)O)cc2)no1 | -0.054 (inactive)
Fc1cccc(Cl)c1CSc1nccn1-c1cccnc1 | 0.00345 (inactive)
Cc1cc(-c2nn(C)c(=O)c3ccccc23)cc(C)c1O | 0.00813 (inactive)
CC(C)(C)OC(=O)N1CCC(c2nc(-c3ccc(Cl)s3)cs2)CC1 | -0.0352 (inactive)
N#CC(CCC(=O)O)(CCC(=O)O)S(=O)(=O)c1ccccc1 | -0.0465 (inactive)
CC(C)(C)NC(=O)NCCO | 0.0577 (inactive)
CC(C)(C)c1cc2nc(C(F)(F)F)cc(NN=Cc3ccccc3)n2n1 | 0.0191 (inactive)
O=C1NC2CC2N1C(=O)OCc1ccccc1 (stereo not drawn) | 0.0281 (inactive)
Clc1ccc(Sc2cn[nH]c2-c2ccc3c(c2)OCCO3)cc1 | -0.0116 (inactive)

Test system: F380Y/beta4
Test: as above
Conditions: at 30 µM

Compound | log fold change Tl+ flux
CCOC(=O)c1nn(-c2ccc(C(C)(C)C)cc2)c(=O)c(C#N)c1C | -0.097 (active)
O=C(NC(=O)N1CCCCC1)c1cc(Br)cc(Br)c1 | -0.0283 (inactive)
O=S(=O)(Nc1ccccc1SCc1ccc2nonc2c1)c1cccs1 | -0.14 (active)
NC(=O)CN1C(=O)C(=Cc2ccco2)N=C1c1ccccc1 | -0.0551 (inactive)
COc1cc(C(F)(F)F)nc2ccc(C#CCOC(=O)Nc3cccc(Cl)c3)cc12 | 0.0143 (inactive)
Cc1ccc(S(=O)(=O)c2ncsc2SCc2ccc(Cl)cc2Cl)cc1 | -0.0184 (inactive)
NC(=O)c1nnn(-c2ccc([N+](=O)[O-])cc2)c1-c1ccccc1 | 0.0444 (inactive)
CN1c2ccsc2C(=O)C(=NNc2cccc(C(F)(F)F)c2)S1(=O)=O | 0.0228 (inactive)
O=C(OCCSc1sccc1[N+](=O)[O-])c1ccc(Cl)cc1 | -0.0285 (inactive)
CC(C)n1c(SCC(=O)c2ccccc2)nc2cc(Cl)ccc21 | -0.709 (active)
CCOC(=O)c1ccc(OCC#Cc2ccc(C(F)(F)F)cn2)cc1 | -0.0657 (inactive)
CCSc1n[nH]c(=S)s1 | 0.00824 (inactive)
CCC(=NOc1ccc(C(F)(F)F)cn1)c1ccc(-c2ccccc2F)cc1 | -0.0257 (inactive)
Cc1cc(CNCC(O)C(F)(F)F)no1 (stereo not drawn) | 0.06 (inactive)
COc1cccc(N2CC(=O)N(NC(=O)NC3CCCCC3)CC2=O)c1 | -0.0285 (inactive)
Cc1nn(-c2ccccc2)nc1C(=O)NNC(=O)CSCc1cccc2ccccc12 | -0.00465 (inactive)
Cc1ccc(S(N)(=O)=O)c(I)c1 | -0.000543 (inactive)
O=C(Nc1ccc(OC(F)(F)F)cc1)OC1CN(C(c2ccccc2)c2ccccc2)C1 | -0.154 (active)
COCCCNC1=C(C#N)C(=O)NC(c2cccs2)S1 (stereo not drawn) | -0.00136 (inactive)
Cn1cnc([N+](=O)[O-])c1Sc1cccs1 | 0.0453 (inactive)

Compound | log fold change Tl+ flux
Cc1ncc(CSc2nc(C(C)(C)C)cs2)c(CO)c1O | -0.0366 (inactive)
Cc1cc2c(NC(=O)c3ccccc3C(=O)O)cccc2nn1 | 0.0303 (inactive)
CSc1cc(C(C)(C)C)[nH]n1 | -0.423 (active)
NC(C=Cc1cc(C(F)(F)F)cc(C(F)(F)F)c1)=NOC(=O)c1c(F)cccc1F | -0.0864 (inactive)
O=C(O)c1cccc(CSc2cccs2)c1 | 0.000664 (inactive)
O=C(CC(=O)NNC(=O)c1ccc(F)cc1)NNC(=O)c1ccc(F)cc1 | -0.0066 (inactive)
CN1c2ccccc2C(C)(C)C12C=Cc1cc(Br)cc([N+](=O)[O-])c1O2 (stereo not drawn) | 0.00641 (inactive)
O=C(O)C(Cc1ccccc1[N+](=O)[O-])=NNc1ccccc1 | 0.0888 (inactive)
Cc1cccc(N=Cc2cc(Cl)cc(Cl)c2O)c1C | 0.0885 (inactive)
Cc1c(O)nc2ccccn2c1=O | 0.00904 (inactive)
Cc1cc(NS(=O)(=O)c2ccc(NC(=O)c3nccnc3C(=O)O)cc2)no1 | -0.0573 (inactive)
Fc1cccc(Cl)c1CSc1nccn1-c1cccnc1 | 0.0175 (inactive)
Cc1cc(-c2nn(C)c(=O)c3ccccc23)cc(C)c1O | -0.0513 (inactive)
CC(C)(C)OC(=O)N1CCC(c2nc(-c3ccc(Cl)s3)cs2)CC1 | -0.0115 (inactive)
N#CC(CCC(=O)O)(CCC(=O)O)S(=O)(=O)c1ccccc1 | -0.00447 (inactive)
CC(C)(C)NC(=O)NCCO | -0.013 (inactive)
CC(C)(C)c1cc2nc(C(F)(F)F)cc(NN=Cc3ccccc3)n2n1 | -0.0217 (inactive)
O=C1NC2CC2N1C(=O)OCc1ccccc1 (stereo not drawn) | 0.054 (inactive)
Clc1ccc(Sc2cn[nH]c2-c2ccc3c(c2)OCCO3)cc1 | 0.0103 (inactive)
